Assay [1] in a line: cAMP Responsive Elements (CRE) small molecule antagonists, cell-based qHTS assay: qHTS cell viability counter screen (AID 2060913). Further: nearly all actives have a fitted effect of over 40% in size. In outline:
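Cytotoxicity counter screen multiplexed with the CRE-bla antagonist read: HEK293T cells in DMEM with dialyzed FBS and 25 mM HEPES were treated 3 hrs under 0.25 uM final NKH477, then viability measured by CellTiter-Glo luminescence.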
For orientation: Quantitative high-throughput screening tests each substance at several concentrations.

A short description of assay [2]: cAMP Responsive Elements (CRE) small molecule agonists, cell-based qHTS assay: qHTS cell viability counter screen (AID 2060914).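 Further: viability read after 3 h of compound exposure; nearly all actives have a fitted effect of over 50% in size.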 In outline:
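Cells are seeded and incubated 18 h, treated with compounds in DMSO for 3 h, read for the bla reporter, then given CellTiter-Glo; luminescence is measured after 30 min at room temperature.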

Each structure is given as a SMILES string. Results filed as inconclusive are left out. Where a call stands in place of a potency, no number is given. The source made the active and inactive calls. The call rests on the fitted dose curve; in most records, active means well fitted cell-killing curve with a large enough effect in the repeat runs; inconclusive means weak or mixed curves, or effect the other way; inactive means flat fitted curve, though single readings scatter.

On to `CCCNC(=O)NS(=O)(=O)c1ccc(Cl)cc1`, for which the Potency entry in assay [1] and in assay [2] was “inactive” in each case.

With `O=C1OC(=O)c2ccc3c4c(ccc1c24)C(=O)OC3=O`, the Potency entry in assay [1] and in assay [2] was “inactive” throughout.

With `Cc1nc2ccccn2c(=O)c1CCN1CCC(C(=O)c2ccc(F)cc2)CC1`, the Potency entry in assay [1] and in assay [2] was “inactive” in each case.

Consider `N#C/C(=C1\SCC(c2ccccc2Cl)S1)n1ccnc1` (configuration not stated), for which the Potency entry in assay [1] and in assay [2] was “inactive” in each case.

Turning to `COC(=O)c1ccccc1C`, the Potency result in assay [1] and in assay [2] was “inactive” throughout.

`Cc1cc(O)ccc1N`: the Potency result in assay [1] and in assay [2] was “inactive” in each case.

On to `CCCCCCCCCCCCCCCCOS(=O)(=O)O`, for which the Potency entry in assay [1] and in assay [2] was “inactive” throughout.

`CCN(CCN)c1cccc(C)c1`: the Potency entry in assay [1] and in assay [2] was “inactive” each time.

For the compound `CC(CC=O)CCCC(C)(C)O` (configuration not stated), the Potency entry in assay [1] and in assay [2] was “inactive” each time.

On to `N#Cc1ccc(C2CCCc3cncn32)cc1` (configuration not stated), for which the Potency entry in assay [1] and in assay [2] was “inactive” in each case.

For `O=C1CCC(=O)N1Cl`, the Potency result in assay [1] and in assay [2] was “inactive” each time.

Turning to `C[C@]12C=CC(=O)C=C1CC[C@@H]1[C@@H]2[C@@H](O)C[C@@]2(C)[C@H]1CC[C@]2(O)C(=O)CO`, the Potency entry in assay [1] and in assay [2] was “inactive” each time.

On to `O=P(O)(O)OP(=O)(O)O`, for which the Potency result in assay [1] and in assay [2] was “inactive” in each case.

For `CCN1C=CN(C)C1C` (configuration not stated), the Potency entry in assay [1] and in assay [2] was “inactive” throughout.

Take `CC(=O)OCCOCCOCCOC(C)=O`: the Potency result in assay [1] and in assay [2] was “inactive” each time.

For `CS(=O)(=O)c1ccc([C@@H](O)[C@@H](CO)NC(=O)C(Cl)Cl)cc1`, the Potency result in assay [1] and in assay [2] was “inactive” each time.

As for `CC(C)c1ccc(C=O)cc1`, the Potency result in assay [1] and in assay [2] was “inactive” each time.

In the case of `CC(=O)Nc1ccc(N=Nc2cc(C)ccc2O)cc1`, the Potency entry in assay [1] and in assay [2] was “inactive” each time.

As for `CCC1(C)CC(=O)NC1=O` (configuration not stated), the Potency result in assay [1] and in assay [2] was “inactive” throughout.

Turning to `CN(C)C/C=C(/c1ccc(Br)cc1)c1cccnc1`, the Potency entry in assay [1] and in assay [2] was “inactive” throughout.

`CCc1ccc(CCOc2ccc(CC3SC(=O)NC3=O)cc2)nc1` (configuration not stated): the Potency result in assay [1] and in assay [2] was “inactive” in each case.
